How the values were obtained:
Settings in all cases: concentration: 1 μM, replicates: in singlicate; n = 1
[1] = tested on: CAMKK1
[2] = tested on: CAMKK2
[3] = tested on: CASK
[4] = tested on: T1, CDC2L1
T1 construct: gene CDK11B

[5] = tested on: CDC2L2
[6] = tested on: T2, CDC2L5
T2 construct: gene CDK13

[7] = tested on: T3, CDK11
T3 construct: gene CDK19

[8] = tested on: CDK2
[9] = tested on: CDK3
[10] = tested on: CDK4-cyclinD1
[11] = tested on: CDK4-cyclinD3
[12] = tested on: CDK4
[13] = tested on: CDK5
[14] = tested on: CDK7
[15] = tested on: CDK8
[16] = tested on: CDK9
[17] = tested on: CDKL1
[18] = tested on: CDKL2
[19] = tested on: CDKL3
[20] = tested on: CDKL5
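Note: KINOMEscan kinase panel screen.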

| Structure (SMILES) | %Inh [1] | %Inh [2] | %Inh [3] | %Inh [4] | %Inh [5] | %Inh [6] | %Inh [7] | %Inh [8] | %Inh [9] | %Inh [10] | %Inh [11] | %Inh [12] | %Inh [13] | %Inh [14] | %Inh [15] | %Inh [16] | %Inh [17] | %Inh [18] | %Inh [19] | %Inh [20] |
| --- | --- | --- | --- | --- | --- | --- | --- | --- | --- | --- | --- | --- | --- | --- | --- | --- | --- | --- | --- | --- |
| Fc1ccc(-c2ncn(CCCN3CCOCC3)c2-c2ccccn2)cc1 [SB-211742] | 16% | 19% | 0% | 1% | 0% | 21% | 0% | 0% | 43% | 22% | 0% | 0% | 0% | 0% | 29% | 0% | 40% | 49% | 4% | 5% |
| CCc1nc(-c2cccc(C)c2)c(-c2ccnc(NCc3ccccc3)c2)s1 | 3% | 12% | 16% | 0% | 5% | 11% | 0% | 0% | 9% | 0% | 0% | 0% | 0% | 0% | 0% | 1% | 13% | 0% | 2% | 0% |
| N#Cc1c(N2CCOCC2)sc(-c2ccn[nH]2)c1-c1ccc(Cl)cc1 | 0% | 0% | 0% | 0% | 11% | 0% | 7% | 0% | 5% | 31% | 2% | 29% | 15% | 43% | 0% | 0% | 0% | 0% | 0% | 0% |
| CSc1ccc(-c2cc3ncnc(SCC(=O)O)c3s2)cc1 | 44% | 45% | 0% | 7% | 0% | 0% | 0% | 0% | 40% | 0% | 0% | 0% | 22% | 25% | 0% | 33% | 4% | 0% | 0% | 0% |
| COc1cc(Nc2nccc(N3CCC(NC(=O)c4cccc(NC(C)=O)c4)C3)n2)cc(OC)c1OC (stereo not shown) [GSK1379754] | 0% | 11% | 1% | 0% | 2% | 0% | 20% | 2% | 0% | 0% | 0% | 12% | 0% | 9% | 33% | 0% | 0% | 22% | 0% | 4% |
| Cc1nnc(-c2ccc3ncc(-c4ccc(S(C)=O)cc4)n3c2)o1 (stereo not shown) | 24% | 46% | 0% | 0% | 0% | 25% | 17% | 0% | 2% | 8% | 0% | 0% | 0% | 0% | 13% | 0% | 0% | 4% | 2% | 10% |
| CN1c2ccc(CNc3ccc(F)cc3)cc2-c2c(cnn2C)S1(=O)=O | 0% | 0% | 22% | 0% | 0% | 15% | 0% | 0% | 0% | 13% | 0% | 0% | 0% | 0% | 0% | 0% | 9% | 0% | 0% | 0% |
| Nc1nc(-c2ccc3c(N)n[nH]c3c2)cc(N2CCCC2)n1 [GSK2227430] | 0% | 10% | 0% | 0% | 14% | 0% | 1% | 0% | 0% | 0% | 0% | 0% | 0% | 0% | 0% | 0% | 72% | 0% | 0% | 0% |
| Cc1cn2c(=O)cc(N3CCOCC3)nc2n1Cc1cccc(Cl)c1Cl [GSK2334006] | 30% | 32% | 20% | 0% | 6% | 0% | 11% | 17% | 25% | 0% | 0% | 3% | 2% | 0% | 15% | 0% | 0% | 3% | 0% | 2% |
| CCCCCc1nc2c(N)ncnc2n1CCCCC [SKF-97255] | 0% | 0% | 25% | 0% | 0% | 0% | 10% | 0% | 9% | 0% | 0% | 13% | 0% | 2% | 8% | 0% | 26% | 0% | 16% | 7% |
| O=C(NCCNc1ccnc(Nc2ccc(F)cc2)n1)Nc1ccccc1F [GSK1379880] | 0% | 0% | 1% | 0% | 9% | 0% | 0% | 0% | 20% | 0% | 3% | 28% | 0% | 0% | 0% | 0% | 0% | 15% | 0% | 0% |

From PMC5540273 (PLoS ONE, 2017)
